# OPRM1-OPRD1 inv: inverse agonists of MOR-DOR heterodimerization, primary screen, cell-based, luminescence; Mu-type opioid receptor (Homo sapiens) + Delta-type opioid receptor (Homo sapiens), …; cell-based MOR-DOR heterodimer luminescence, inverse agonism; inhibition, % at 9.3 µM; 340,000 compounds, 0.21% hits; in the data active means inhibition above about 22%, passing the limit was not always enough;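 further: 0% = cells with DMSO and 100% = wells without cells with DMSO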
# Target sequence (P35372 whole entry, looked up): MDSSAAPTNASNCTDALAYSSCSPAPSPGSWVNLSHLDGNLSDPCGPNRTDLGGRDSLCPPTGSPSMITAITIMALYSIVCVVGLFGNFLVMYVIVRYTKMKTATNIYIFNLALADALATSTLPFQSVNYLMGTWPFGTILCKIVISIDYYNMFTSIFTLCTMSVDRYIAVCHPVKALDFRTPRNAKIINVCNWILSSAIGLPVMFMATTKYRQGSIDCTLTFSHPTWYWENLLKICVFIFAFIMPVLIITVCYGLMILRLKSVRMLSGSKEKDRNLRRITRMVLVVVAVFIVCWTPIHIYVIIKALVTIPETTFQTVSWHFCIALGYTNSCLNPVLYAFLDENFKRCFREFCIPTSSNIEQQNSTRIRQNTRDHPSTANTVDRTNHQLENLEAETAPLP
# Target sequence (P41143 whole entry, looked up): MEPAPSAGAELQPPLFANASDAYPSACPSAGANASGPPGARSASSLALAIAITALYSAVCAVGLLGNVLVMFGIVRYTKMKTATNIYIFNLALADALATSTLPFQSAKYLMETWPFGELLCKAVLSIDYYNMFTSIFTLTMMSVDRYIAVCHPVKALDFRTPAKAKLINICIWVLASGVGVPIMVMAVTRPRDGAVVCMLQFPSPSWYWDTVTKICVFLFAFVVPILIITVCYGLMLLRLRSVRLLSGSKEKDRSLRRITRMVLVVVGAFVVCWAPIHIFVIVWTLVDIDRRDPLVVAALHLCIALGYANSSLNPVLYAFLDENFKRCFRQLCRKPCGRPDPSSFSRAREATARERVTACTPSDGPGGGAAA
# HTR5A inv ctr: HTR5A inverse agonists in luminescence cell assay, primary screen, counter-screen for OPRM1-OPRD1 heterodimer inverse agonist project, full-deck HTS; 5-hydroxytryptamine receptor 5A (Homo sapiens), P47898; HTR5A cell line, inverse agonism; inhibition, % at 9.3 µM; 340,000 compounds, 0.083% hits; AID 504634, 2011; in the data active means inhibition mostly above about 23%, no sharp cut-off; inactive means mostly below about 18%;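 further: 0% = cells with DMSO and 100% = no-cell wells with DMSO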
# OPRM1-OPRD1 ag: agonists of OPRM1-OPRD1 heterodimerization, primary screen, cell-based, luminescence. Mu-type opioid receptor (Homo sapiens) + Delta-type opioid receptor (Homo sapiens), …. cells. activation, % at 9.3 µM. 340,000 compounds, 0.3% hits. AID 504326, 2011; in the data active means activation above about 18%;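 further: 0% = vehicle-treated cells and 100% = reference agonist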
# HTR5A ag ctr: HTR5A agonists in luminescence cell assay, primary screen, counter-screen for OPRM1-OPRD1 heterodimer agonist project, full-deck HTS. activation, % at 9.3 µM. 340,000 compounds, 0.61% hits. cell-based. AID 504692, 2011. 5-hydroxytryptamine receptor 5A (Homo sapiens), P47898; in the data active means activation mostly above about 9.5%, no sharp cut-off; inactive means mostly below about 7.6%;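 further: 0% = cells with vehicle only and 100% = reference agonist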
# The depositor's hits bear a star. Only some compounds are listed: those with a hit (about 1.1% of all), similar ones and a draw of the others.
SMILES,OPRM1-OPRD1 inv,HTR5A inv ctr,OPRM1-OPRD1 ag,HTR5A ag ctr
O=C(CC(Cc1ccccc1)C(=O)O)Nc1ccc(Cl)c(Cl)c1 (configuration not stated),0,-37,0,10.0*
COc1ccc(NC(=O)c2cc(-c3cc(C)cc(C)c3O)n[nH]2)cc1Cl,-42,-34,8,11*
Cc1cc(NC(=O)COC(=O)c2oc3c(ccc4ccccc43)c2C)no1,-30,-1,5,0
CSc1ccc(/C=C2\C(=N)N3N=C(CC(=O)N4CCCCC4)SC3=NC2=O)cc1,14,7,-3,-2
N/C(CC(=O)Nc1ccc(F)c(Cl)c1)=N\OC(=O)c1cccs1,-64,-3,13,13*
O=C1C(Cc2ccccc2)Nc2ncnc(N3CCN(c4ccccc4)CC3)c2N1Cc1ccc(Br)cc1 (configuration not stated),68*,59*,-15,-22
O=C(Nc1cccc(C(F)(F)F)c1)Nc1ccc2[nH]c(=O)[nH]c2c1,-13,-48,3,13*
COc1cccc(C(=O)Nc2ccc(NC(=O)c3cc4ccccc4o3)c(OC)c2)c1,-36,-50,7,13*
CCOC(=O)c1ccc(N=c2scc(C)n2CC)cc1,1,-36,0,13*
O=C(COC(=O)c1ccc(Br)o1)Nc1ncc([N+](=O)[O-])s1,5,22,-1,-9
O=C(CC(=O)Nc1ccccc1C(F)(F)F)Nc1ccccc1C(F)(F)F,-1,-8,0,2
Cc1nc2c(c(=O)c3ccccc3n2C)c(=O)n1C1CCCCCC1,18,0,-4,7
CC(=O)C1=C(O)C(=O)N(Cc2cccnc2)C1c1ccc(Cl)cc1Cl (configuration not stated),-1,-39,0,12*
Cn1cc(CN2CCC(n3nccc3NC(=O)CCCc3ccccc3)CC2)cn1,0,25,0,3
O=C1Nc2ccccc2C1(c1ccccc1)c1ccccc1,-170,-64,29*,39*
COc1ccccc1N(C(=O)CCl)c1cn(C(C)=O)c2ccccc12,-252,8,50*,39*
COc1ccccc1NCC(=O)N/N=C(\C)c1cccs1,-17,-36,3,14*
CCOC(=O)c1c(NC(C)=O)sc2c(O)c(CN3CCN(CC)CC3)ccc12,-5,-34,1,13
Cn1cc(CN2CCC(n3nccc3NC(=O)CCc3ccccc3)CC2)cn1,7,-13,-1,10*
COc1cc2c(cc1OC)C(c1cccc([N+](=O)[O-])c1)NC(=O)C2 (configuration not stated),8,2,-2,-4
CCCC(C(=O)c1ccccc1)n1cncn1 (configuration not stated),12,-27,-2,11*
COc1ccc(NS(=O)(=O)c2cccc(C(=O)NCc3ccccc3CN3CCCC3)c2)cc1,2,-36,-1,12*
CC1=C(C)/C(=N\OS(=O)(=O)c2ccccc2)C=CC1=O,-331,19,62*,3
Cc1ccc(C(=O)C(C)OC(=O)Cn2[nH]c(=O)c3ccccc3c2=O)cc1C (configuration not stated),16,-45,-3,12*
O=C(N/N=C/c1ccccn1)c1ccc(NC(=O)c2ccc(F)cc2)cc1,-80,-24,13,14*
SMILES,OPRM1-OPRD1 inv,HTR5A inv ctr,OPRM1-OPRD1 ag,HTR5A ag ctr
CCCNC(=O)Cn1c(=O)oc2cc(S(=O)(=O)N3CC(C)CC(C)C3)ccc21 (configuration not stated),8,-41,-2,11*
O=C1c2cccc3cccc(c23)C(=O)N1c1ccc(O)cc1,-9,8,2,-2
COc1cc(/C(C)=N/NC(=O)c2ccc(CSc3nncn3C)cc2)cc(OC)c1OC,-11,-28,2,10*
CC(C)Nc1ncnc2c1cnn2Cc1ccccc1Cl,0,3,0,-1
CC1CN(C(=O)COC(=O)/C=C/c2ccc(C(F)(F)F)cc2)CC(C)O1 (configuration not stated),6,-17,-1,7
Oc1ccccc1C=NNc1nc2ccccc2s1,-15,1,3,0
COc1cc(C2N(C)C(=O)c3ccccc3N2C)ccc1O (configuration not stated),19,-35,-4,9.5*
Cc1ccc(NC(=O)/C=N/OCC(=O)NCc2ccccc2Cl)cc1,10,-40,-2,14*
CC(C)(C)C1=CC(=O)C(=O)C(C(C)(C)C)=C1,-184,-12,36*,5
CCc1ccc(CN(C)C(=O)c2cccc(S(=O)(=O)Nc3ccccc3OC)c2)cc1,-4,-20,1,-1
COc1cccc(OCCNCc2ccccc2)c1,10,-11,-2,-1
O=S(=O)(/N=C(/Nc1cccnc1)c1ccccc1)c1ccc(F)cc1F,14,-35,-4,14*
O=C(COC(=O)c1cccs1)Nc1ccc(F)c(F)c1,7,-24,-2,10
C/C(=N\NC(=O)CNc1cccc(Cl)c1C)c1cccs1,-2,-12,0,-2
CC(C)(C)c1csc(NC(=O)C2=COCCO2)n1,10,2,-2,5
Cn1c(SCc2ccccc2Cl)nc2c1c(=O)[nH]c(=O)n2C,7,-5,-1,1
CCC(=O)Nc1ccc(Cl)c(NC(=O)c2ccc([N+](=O)[O-])cc2)c1,-33,-31,5,12*
CC(C)(C)n1nnnc1C(c1ccc(Cl)cc1)N1CCCc2ccccc21 (configuration not stated),13,14,-2,3
COc1ccc(/C=N/n2cnnc2)cc1Oc1nc(Cl)ncc1F,1,-30,0,12*
c1ccc(CNc2ncnc3sc4c(c23)CCC4)nc1,15,14,-3,-7
COc1cccc2sc(N(CCCN(C)C)C(=O)c3ccc(S(=O)(=O)N4CCc5ccccc5C4)cc3)nc12,-7,-34,2,13
CC(=O)n1cc(/C=N/NC(=O)c2ccccc2O)c2ccccc21,9,7,-2,-2
COc1ccc(C)c2sc(N(CCCN(C)C)C(=O)c3ccc(S(=O)(=O)N4CCc5ccccc5C4)cc3)nc12,-148,-18,30*,21*
